Test [1] is described as follows: NCI Yeast Anticancer Drug Screen. Data for the rad50 strain (AID 155).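 Also: 0% = growth of vehicle-only cultures of the same strain.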 As to conditions: S. cerevisiae rad50 strain growth inhibition, stronger effect = higher value. The essentials:
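Relative growth inhibition (compound vs vehicle) was measured in yeast with a defined repair-gene alteration.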

A short description of test [2]: NCI Yeast Anticancer Drug Screen. Data for the mec2-1 strain (AID 157). As to conditions: S. cerevisiae mec2-1 strain, stronger effect = higher value. The essentials:
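Yeast mec2-1 mutant treated with compound. Readout: growth inhibition vs vehicle controls.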

Test [3] in a line: NCI Yeast Anticancer Drug Screen. Data for the sgs1 mgt1 strain (AID 161).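 Also: 0% = growth of cultures given vehicle only.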 As to conditions: S. cerevisiae sgs1 mgt1 strain, stronger effect = higher value. Summed up:
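Genetically altered yeast, compound exposure, growth inhibition relative to vehicle.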

Test [4] can be described thus: NCI Yeast Anticancer Drug Screen. Data for the cln2 rad14 strain (AID 165).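 Also: 0% = growth equal to vehicle treated cultures.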 As to conditions: S. cerevisiae cln2 rad14 strain, stronger effect = higher value. The essentials: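 cln2 rad14 yeast strain; compound exposure; growth inhibition read vs vehicle controls.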
A short description of test [5]: NCI Yeast Anticancer Drug Screen. Data for the bub3 strain (AID 167). As to conditions: S. cerevisiae bub3 mutant strain, stronger effect = higher value. Summed up: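 Screening used yeast with an engineered genetic alteration affecting cell cycle control. Compound-exposed cultures were compared with vehicle cultures, and reduced growth was taken as inhibition.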
Test [6] is described as follows: NCI Yeast Anticancer Drug Screen. Data for the mlh1 rad18 strain (AID 175). As to conditions: S. cerevisiae mlh1 rad18 strain growth inhibition, stronger effect = higher value. The essentials:
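Yeast w/ defined DNA-repair lesions; compound exposure; growth vs vehicle controls → % inhibition.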

The mark [7] stands for this setting: at 5.0 µM (retest, dose inferred, filed as 0.5).
Where [8] appears, read: at 50.0 µM (retest, dose inferred, filed as 5.0).

The panel holds about 79,000 compounds, 15% with a hit somewhere; the sample as a whole holds those more often. Unmarked numbers belong to inactive results. Active and inactive are the calls of the source. Rule as the data show it: active = growth inhibition above about 70%; inactive = the rest.

Turning to `CCCCCCCCCCC[N+]1(Cc2ccccc2)CC2CCN(Cc3ccccc3)CC2C1` (configuration not stated), the growth inhibition in test [1] (setting [7]) is 97% (active); in test [1] (setting [8]) it was 100% (active); in test [1] (at 50.0 µM), 99.5% (active); in test [2] (setting [7]), 73% (active); in test [2] (setting [8]), 100% (active); in test [2] (at 50.0 µM), 99.3% (active). Besides, the growth inhibition was 54% in test [3] (setting [7]); 99% (active) in test [3] (setting [8]); 99.6% (active) in test [3] (at 50.0 µM); 95% (active) in test [4] (setting [7]); 99% (active) in test [4] (setting [8]); 99.4% (active) in test [4] (at 50.0 µM). Besides, the growth inhibition in test [5] (setting [7]) is 99% (active); in test [5] (setting [8]), 99% (active); in test [5] (at 50.0 µM), 99.5% (active); in test [6] (setting [7]) it was 97% (active); in test [6] (setting [8]) it was 99% (active); in test [6] (at 50.0 µM), 99.5% (active).
`CN(C)C1=NC(N(C)C)=C2C=CC=C12`: the growth inhibition is -3% in test [1] (setting [7]); 49% in test [1] (setting [8]); 66.2% in test [1] (at 50.0 µM); -2% in test [2] (setting [7]); 51% in test [2] (setting [8]); 43.8% in test [2] (at 50.0 µM). The growth inhibition is -4% in test [3] (setting [7]); 34% in test [3] (setting [8]); 33.4% in test [3] (at 50.0 µM); -3% in test [4] (setting [7]); 40% in test [4] (setting [8]); 72.5% (active) in test [4] (at 50.0 µM). Moreover, the growth inhibition in test [5] (setting [7]) was 2%; in test [5] (setting [8]), 73% (active); in test [5] (at 50.0 µM), 82.2% (active); in test [6] (setting [7]) it was -6%; in test [6] (setting [8]), 71% (active); in test [6] (at 50.0 µM) it was 86.8% (active).
With `CN(C)[C@H]1CC[C@H]2[C@@H]3CCC4C[C@@H](NC(=O)NC(Cc5ccccc5)c5nccs5)CC[C@]4(C)[C@H]3CC[C@]12C` (some centres not stated), the growth inhibition is 4% in test [1] (setting [7]); 4% in test [1] (setting [8]); 67.5% in test [1] (at 50.0 µM); -16% in test [2] (setting [7]); -16% in test [2] (setting [8]); 63.9% in test [2] (at 50.0 µM). The growth inhibition was -11% in test [3] (setting [7]); -11% in test [3] (setting [8]); 63.5% in test [3] (at 50.0 µM); -16% in test [4] (setting [7]); -16% in test [4] (setting [8]); 47.9% in test [4] (at 50.0 µM). The growth inhibition in test [5] (setting [7]) is -17%; in test [5] (setting [8]) it was -17%; in test [5] (at 50.0 µM) it was 65.9%; in test [6] (setting [7]), -21%; in test [6] (setting [8]), -21%; in test [6] (at 50.0 µM) it was 59%.
In the case of `CCCNC(=S)N/N=C(/C)c1nccc2ccccc12`, the growth inhibition was 9% in test [1] (setting [7]); 86% (active) in test [1] (setting [8]); 38.1% in test [1] (at 50.0 µM); 4% in test [2] (setting [7]); 98% (active) in test [2] (setting [8]); 20.4% in test [2] (at 50.0 µM). In addition, the growth inhibition in test [3] (setting [7]) was 7%; in test [3] (setting [8]), 88% (active); in test [3] (at 50.0 µM), 70% (active); in test [4] (setting [7]) it was -8%; in test [4] (setting [8]), 7%; in test [4] (at 50.0 µM), 17.9%. Further, the growth inhibition in test [5] (setting [7]) is 0%; in test [5] (setting [8]) it was 78% (active); in test [5] (at 50.0 µM) it was 14.8%; in test [6] (setting [7]), 3%; in test [6] (setting [8]) it was 93% (active); in test [6] (at 50.0 µM), 29.4%.
As for `c1ccc2c3ccn4ccc5c6ccccc6[nH]c5c4c-3nc2c1`, the growth inhibition in test [1] (setting [7]) is 38%; in test [1] (setting [8]) it was 96% (active); in test [1] (at 50.0 µM) it was 65.3%; in test [2] (setting [7]), 28%; in test [2] (setting [8]), 88% (active); in test [2] (at 50.0 µM), 47.1%. The growth inhibition in test [3] (setting [7]) is 27%; in test [3] (setting [8]), 93% (active); in test [3] (at 50.0 µM), 47.2%; in test [4] (setting [7]), 24%; in test [4] (setting [8]), 39%; in test [4] (at 50.0 µM), 34.1%. Further, the growth inhibition in test [5] (setting [7]) was 29%; in test [5] (setting [8]) it was 96% (active); in test [5] (at 50.0 µM), 43.8%; in test [6] (setting [7]), 33%; in test [6] (setting [8]), 98% (active); in test [6] (at 50.0 µM) it was 85.4% (active).
Turning to `Cc1ccc2sc3ccc(N)cc3c(=O)c2c1`, the growth inhibition was 27% in test [1] (setting [7]); 84% (active) in test [1] (setting [8]); 62.6% in test [1] (at 50.0 µM); 24% in test [2] (setting [7]); 74% (active) in test [2] (setting [8]); 31.6% in test [2] (at 50.0 µM). In addition, the growth inhibition in test [3] (setting [7]) is 26%; in test [3] (setting [8]) it was 89% (active); in test [3] (at 50.0 µM), 60.6%; in test [4] (setting [7]), 26%; in test [4] (setting [8]), 58%; in test [4] (at 50.0 µM), 43.7%. In addition, the growth inhibition was 25% in test [5] (setting [7]); 95% (active) in test [5] (setting [8]); 66.2% in test [5] (at 50.0 µM); 27% in test [6] (setting [7]); 92% (active) in test [6] (setting [8]); 81.8% (active) in test [6] (at 50.0 µM).
For the compound `C=C(CN(C)C)C(=O)c1ccccc1C`, the growth inhibition in test [1] (setting [7]) was -2%; in test [1] (setting [8]) it was 65%; in test [1] (at 50.0 µM), 87.6% (active); in test [2] (setting [7]), -8%; in test [2] (setting [8]) it was 88% (active); in test [2] (at 50.0 µM), 78.7% (active). The growth inhibition in test [3] (setting [7]) was 13%; in test [3] (setting [8]), 86% (active); in test [3] (at 50.0 µM) it was 85% (active); in test [4] (setting [7]), -17%; in test [4] (setting [8]) it was 45%; in test [4] (at 50.0 µM), 65.8%. Moreover, the growth inhibition was -11% in test [5] (setting [7]); 89% (active) in test [5] (setting [8]); 91.1% (active) in test [5] (at 50.0 µM); -4% in test [6] (setting [7]); 97% (active) in test [6] (setting [8]); 97% (active) in test [6] (at 50.0 µM).
Take `C=CCc1ccc2c(C)cc[n+](C)c2c1O`: the growth inhibition in test [1] (setting [7]) is 12%; in test [1] (setting [8]), 99% (active); in test [1] (at 50.0 µM), 100% (active); in test [2] (setting [7]), 19%; in test [2] (setting [8]), 99% (active); in test [2] (at 50.0 µM), 99.2% (active). The growth inhibition is 21% in test [3] (setting [7]); 99% (active) in test [3] (setting [8]); 99% (active) in test [3] (at 50.0 µM); -17% in test [4] (setting [7]); 99% (active) in test [4] (setting [8]); 99.5% (active) in test [4] (at 50.0 µM). Moreover, the growth inhibition in test [5] (setting [7]) is 1%; in test [5] (setting [8]), 99% (active); in test [5] (at 50.0 µM) it was 99.1% (active); in test [6] (setting [7]), 23%; in test [6] (setting [8]) it was 99% (active); in test [6] (at 50.0 µM) it was 98.8% (active).
As for `[N-]=[N+]=CC(=O)CCC(NC(=O)OCc1ccccc1)C(=O)OCc1ccccc1` (configuration not stated), the growth inhibition was 96% (active) in test [1] (setting [7]); 99% (active) in test [1] (setting [8]); 91.2% (active) in test [1] (at 50.0 µM); 97% (active) in test [2] (setting [7]); 100% (active) in test [2] (setting [8]); 93.1% (active) in test [2] (at 50.0 µM). The growth inhibition is 96% (active) in test [3] (setting [7]); 99% (active) in test [3] (setting [8]); 90.5% (active) in test [3] (at 50.0 µM); 96% (active) in test [4] (setting [7]); 99% (active) in test [4] (setting [8]); 90.9% (active) in test [4] (at 50.0 µM). Besides, the growth inhibition was 97% (active) in test [5] (setting [7]); 100% (active) in test [5] (setting [8]); 89% (active) in test [5] (at 50.0 µM); 97% (active) in test [6] (setting [7]); 98% (active) in test [6] (setting [8]); 90.8% (active) in test [6] (at 50.0 µM).

These data come from PubChem BioAssay (NCI).
